Results published in PubChem BioAssay (NCI).
About 83,000 compounds went through this panel and 20% of them were active in at least one assay; those are over-represented in the sample as a whole.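 How to read the values: 0–100, growth inhibition (40 = 60% inhibited); 0, no net growth; -100 to 0, cell death (-40 = 40% of starting cells died; -100 = all dead).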 Calls of active or inactive are those of the source. How the source made its calls: active means growth percent below 10; inactive means the rest.

Each compound was assayed on 786-0 renal (assay: NCI-60 one-dose screen, 48 h (100 = growth as untreated, 0 = no growth, -100 = all killed)). Conditions: 10 µM unless noted.

| Compound | growth |
| --- | --- |
| O=C(Nc1cccc(-n2cc(-c3ccncc3)c(-c3ccc(O)c(Cl)c3)n2)c1)Nc1ccc(Cl)c(C(F)(F)F)c1 | -6.01% (active) |
| CCOc1ccccc1C(=O)OCC(=O)Nc1cccc(S(=O)(=O)N(C)C)c1 | 109% (inactive) |
| Cn1c(N)c(N=O)c(=O)[nH]c1=O | 101% (inactive) |
| Cc1nn(-c2ccc(Br)cc2)c2nc3c(nc12)C(=O)C(=O)c1ccccc1-3 | 102% (inactive) |
| Cc1nn(-c2ccccc2)c2nc(Cl)c(/C=C/C(=O)c3ccccc3)c(-c3ccccc3)c12 | 106% (inactive) |
| S=C(Nc1ccc(C2=NCCN2)cc1)Nc1ccc(C2=NCCN2)cc1 | 98.2% (inactive) |
| COc1ccc(C(=O)/C=C/c2c(Cl)nc3c(c(C)nn3-c3ccccc3)c2-c2ccc(Br)cc2)cc1 | 91.5% (inactive) |
| O=C1c2ccccc2-c2c1nc1ccccc1[n+]2[O-] | 103% (inactive) |
| Cc1c(C(N)=O)sc2c1c(=O)n(Cc1ccccc1)c1nnc(S(=O)(=O)CC(=O)Nc3ccc(Cl)cc3)n21 | 3.47% (active) |
| OCCOc1c(Cl)cc(Cl)cc1Cl | 104% (inactive) |
| O=C1Nc2ccc(F)cc2/C1=C/c1nc(-c2ccc(F)cc2)n2ccccc12 | 114% (inactive) |
| CCOC(=O)C(C(C)=O)c1nc2sc3cc(Cl)ccc3n2c(=N)c1C#N (stereo not given) | 84.5% (inactive) |
| Cc1nn(-c2ccc(Cl)cc2)c2nc3c(nc12)c(=O)oc1ccccc13 | 98.1% (inactive) |
| Cc1nn(-c2ccccc2)c2ncc3c(c12)C(=O)N(Cc1ccccc1)C3=O | -4.88% (active) |
| OC(CCC(O)(c1ccccc1)c1ccccc1)(c1ccccc1)c1ccccc1 | 105% (inactive) |
| S=C(c1ccccc1)N1CCN(c2cccc(Cl)c2)CC1 | 107% (inactive) |
| COc1cc(OC)c2cc(C(=O)O)c(=O)oc2c1 | 83.9% (inactive) |
| Cc1c(C(N)=O)sc2ncn(Cc3ccccc3)c(=O)c12 | 96.1% (inactive) |
| O=C1CN(CO)C(=O)CN1CO | 105% (inactive) |

| Compound | growth |
| --- | --- |
| O=C(COC(=O)[C@H](C[Se][Se]C[C@H](NC(=O)c1ccc(Br)cc1F)C(=O)OCC(=O)c1ccc(F)cc1)NC(=O)c1ccc(Br)cc1F)c1ccc(F)cc1 | -94.6% (active) |
| CCOC(=O)C1C(=O)OC2CCCCC21 (stereo not given) | 100% (inactive) |
| COC(=O)[C@]1(CCSC)N[C@H](c2cn(-c3ccccc3)nc2C)[C@@H]2C(=O)N(c3ccccc3)C(=O)[C@@H]21 | 104% (inactive) |
| Cc1c(C(N)=O)sc2c1c(=O)n(Cc1ccccc1)c1nnc(SCC(=O)Nc3ccc(Cl)cc3)n21 | -41.2% (active) |
| O=C1OC(c2ccc(-c3ccccc3)cc2)=C/C1=C/c1cccs1 | 90.3% (inactive) |
| Oc1ccccc1/C=N\Nc1ccccc1 | 43.3% (inactive) |
| CCCCn1c(Cc2ccc(Cl)cc2)nc2cc(OC)c(OC)cc2c1=O | 84.4% (inactive) |
| Cn1[nH]cc(/C=N/C(N)=O)c1=O | 99.8% (inactive) |
| Cc1[nH]n(C(N)=S)c(=O)c1N=Nc1ccc(F)c(Cl)c1 | 95.6% (inactive) |
| CCSc1nnc2n(Cc3ccccc3)c(=O)c3c(C)c(C(N)=O)sc3n12 | 105% (inactive) |
| Cc1cc(C)c(OC(=O)CSc2nc3ccccc3c(=O)n2CCc2ccccc2)cc1C | 105% (inactive) |
| NC(=O)SCC(=O)Nc1ccccc1-c1ccccc1 | 95.5% (inactive) |
| Cc1nn(-c2ccc(Cl)cc2)c2nc3c(nc12)C(=O)C(=O)c1ccccc1-3 | 89.5% (inactive) |
| O=C(c1ccccc1)c1ccccc1Cl | 98.8% (inactive) |
| COc1cc(OC)c2sc(-c3ccc(-n4cncc4-c4ccc(N)cc4)cc3)nc2c1 | 71.8% (inactive) |
| O=C(CSc1nc2c(n1Nc1ccccc1)-c1ccccc1SC2)Nc1nc(-c2ccc(Cl)cc2)cs1 | 71.5% (inactive) |
| CN=C(NC)N/N=C(C)\C=N\NC(=NC)NC | 102% (inactive) |
| OC(Cc1cccnc1)c1ccccc1 (stereo not given) | 108% (inactive) |
| N#Cc1c(N2CCOCC2)nc2sc3cc(Cl)ccc3n2c1=N | 95.3% (inactive) |

These compounds were tested on COLO 205 colon in the same assay as above. Conditions: 10 µM unless noted.

| Compound | growth |
| --- | --- |
| Cc1nn(-c2ccc(Br)cc2)c2nc3c(nc12)C(=O)C(=O)c1ccccc1-3 | 89.6% (inactive) |
| Cc1nn(-c2ccccc2)c2nc(Cl)c(/C=C/C(=O)c3ccccc3)c(-c3ccccc3)c12 | 121% (inactive) |
| COc1ccc(C(=O)/C=C/c2c(Cl)nc3c(c(C)nn3-c3ccccc3)c2-c2ccc(Br)cc2)cc1 | 111% (inactive) |
| O=C1c2ccccc2-c2c1nc1ccccc1[n+]2[O-] | 111% (inactive) |
| Cc1c(C(N)=O)sc2c1c(=O)n(Cc1ccccc1)c1nnc(S(=O)(=O)CC(=O)Nc3ccc(Cl)cc3)n21 | 47.2% (inactive) |
| OCCOc1c(Cl)cc(Cl)cc1Cl | 114% (inactive) |
| Cc1nn(-c2ccc(Cl)cc2)c2nc3c(nc12)c(=O)oc1ccccc13 | 123% (inactive) |
| Cc1nn(-c2ccccc2)c2ncc3c(c12)C(=O)N(Cc1ccccc1)C3=O | 32.9% (inactive) |
| OC(CCC(O)(c1ccccc1)c1ccccc1)(c1ccccc1)c1ccccc1 | 103% (inactive) |
| S=C(c1ccccc1)N1CCN(c2cccc(Cl)c2)CC1 | 100% (inactive) |
| O=C1CN(CO)C(=O)CN1CO | 116% (inactive) |
| CCOC(=O)C1C(=O)OC2CCCCC21 (stereo not given) | 120% (inactive) |
| COC(=O)[C@]1(CCSC)N[C@H](c2cn(-c3ccccc3)nc2C)[C@@H]2C(=O)N(c3ccccc3)C(=O)[C@@H]21 | 112% (inactive) |
| Cc1c(C(N)=O)sc2c1c(=O)n(Cc1ccccc1)c1nnc(SCC(=O)Nc3ccc(Cl)cc3)n21 | 50.7% (inactive) |
| Oc1ccccc1/C=N\Nc1ccccc1 | 115% (inactive) |
| Cn1[nH]cc(/C=N/C(N)=O)c1=O | 110% (inactive) |
| CCSc1nnc2n(Cc3ccccc3)c(=O)c3c(C)c(C(N)=O)sc3n12 | 121% (inactive) |
| Cc1cc(C)c(OC(=O)CSc2nc3ccccc3c(=O)n2CCc2ccccc2)cc1C | 96% (inactive) |
| NC(=O)SCC(=O)Nc1ccccc1-c1ccccc1 | 95.3% (inactive) |
| Cc1nn(-c2ccc(Cl)cc2)c2nc3c(nc12)C(=O)C(=O)c1ccccc1-3 | 54.3% (inactive) |
| CN=C(NC)N/N=C(C)\C=N\NC(=NC)NC | 102% (inactive) |
| OC(Cc1cccnc1)c1ccccc1 (stereo not given) | 114% (inactive) |
